Measured values taken from the supplement of paper PMC4840960.
± gives the standard deviation of the averaged measurements.

Tests used:
[1] = test system: E18 rat cortical neuron-glia co-culture; assay: fiber score / MBP score (myelination specific beyond OL differentiation) (ratio); higher = more myelination-specific MBP alignment; conditions: treatment time: 8 days (DIV5-DIV13)
Procedure, shortened: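 Reported values are fiber score (continuous MBP fiber length per Olig2+ nucleus) divided by MBP score (thresholded MBP area × intensity per Olig2+ nucleus). They come from primary E18 rat cortical co-cultures treated with library compounds at 1 or 5 µM in myelination medium from DIV5 to DIV13, then fixed in 4 % paraformaldehyde, immunostained for MBP and Olig2 with DAPI, and analysed over four 10X fields per well in duplicate wells.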

[2] = test system: E18 rat cortical neuron-glia co-culture; assay: myelination (MBP fiber length per Olig2+ nucleus), % of 1 µM DAPT response (DMSO = 0) (% of DAPT); higher = more myelination, active = 50 or more; conditions: treatment time: 8 days (DIV5-DIV13)
Procedure, shortened: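 Rat cortical co-cultures from E18 tissue were dissociated with papain and plated at 20,000 cells/well on 96-well plates coated with poly-d-lysine/laminin. From DIV5 to DIV13, library compounds were added at 1 or 5 µM in myelination medium. After fixation in 4 % paraformaldehyde, cultures were immunostained for MBP and Olig2 and counterstained with DAPI, and four 10X fields were analysed in each of duplicate wells. The myelination value is the length of continuous straight MBP fibers per Olig2+ nucleus, normalised so that 0.1 % DMSO is 0 and a 1 µM positive control is 100.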

| Compound | fiber score / MBP score ([1]; 1 µM) | fiber score / MBP score ([1]; 5 µM) | myelination ([2]; 1 µM) | myelination ([2]; 5 µM) |
| --- | --- | --- | --- | --- |
| Cc1ccsc1C(=CCCN1CCC[C@@H](C(=O)O)C1)c1sccc1C [Tiagabine] | 0.656 | 0.716 | -23.8 (inactive) | -16.6 (inactive) |
| C=CC1=C(C(=O)O)N2C(=O)[C@@H](NC(=O)/C(=N\O)c3csc(N)n3)[C@H]2SC1 [Cefdinir] | 0.926 | 0.824 | 1.23 (inactive) | -0.0683 (inactive) |
| C#C[C@]1(O)CC[C@H]2[C@@H]3[C@H](C)CC4=C(CCC(=O)C4)[C@H]3CC[C@@]21C [Tibolone] | 0.647 | 0.773 | -17.1 (inactive) | -13.2 (inactive) |
| CN1C2CCCC1CC(NC(=O)c1nn(C)c3ccccc13)C2 (stereo not given) [Granisetron] | 0.781 | 1.1 | -10.7 (inactive) | 1.32 (inactive) |
| CCc1nn(CCCN2CCN(c3cccc(Cl)c3)CC2)c(=O)n1CCOc1ccccc1 [Nefazodone] | 0.932 | 0.76 | 2.86 (inactive) | 2 (inactive) |
| NC1CCN(c2cccc(Cl)n2)CC1 | 1.09 | 0.551 | 4.32 (inactive) | -35 (inactive) |
| O=c1[nH]c(=O)n(C2CCCO2)cc1F (stereo not given) [Tegafur] | 0.967 | 0.729 | -11.7 (inactive) | 34.5 (inactive) |
| Cc1[nH]c(=O)c(C#N)cc1-c1ccncc1 [Milrinone] | 0.762 | 0.504 | -7.08 (inactive) | -15.7 (inactive) |
| CN1CCN(c2c(F)cc3c(=O)c(C(=O)O)cn4c3c2SCC4)CC1 [Rufloxacin] | 1.05 | 0.68 | 62.1 | -35.3 (inactive) |
| CN1C(=O)CC[C@H]1c1cccnc1 [Cotinine] | 0.604 | 0.723 | -30.3 (inactive) | -28.1 (inactive) |
| CC(=O)Oc1ccccc1C(=O)Nc1ncc([N+](=O)[O-])s1 [Nitazoxanide] | 1.18 | 1.61 | 4.89 (inactive) | 91.6 (active) |
| Oc1ccc(C2CNCCc3c2cc(O)c(O)c3Cl)cc1 (stereo not given) [Fenoldopam] | 0.941 | 0.611 | -10.8 (inactive) | -45 (inactive) |
| CCn1cc(C(=O)O)c(=O)c2ccc(C)nc21 [Nalidixic Acid] | 0.966 | 0.797 | -2.25 (inactive) | -7.26 (inactive) |
| CN1[C@@H]2CC[C@H]1C[C@@H](OC(=O)c1c[nH]c3ccccc13)C2 [Tropisetron] | 0.706 | 0.562 | -47.4 (inactive) | -53.9 (inactive) |
| CS(N)(=O)=O [Methanesulfonamide] | 0.63 | 0.693 | -10.9 (inactive) | -10.7 (inactive) |
| Cn1c(NCCN(CCO)CCCc2ccc([N+](=O)[O-])cc2)cc(=O)n(C)c1=O [Nifekalant] | 0.616 | 0.616 | -9.01 (inactive) | -19.6 (inactive) |
| COc1ccccc1OCC(O)COC(N)=O (stereo not given) [Methocarbamol] | 0.67 | 0.985 | -9.38 (inactive) | -3.49 (inactive) |
| COc1cc(OC)c(C(=O)CCCN2CCCC2)c(OC)c1 [Buflomedil] | 0.901 | 0.768 | -13.2 (inactive) | -13.3 (inactive) |
| CN1CCN(C2=Nc3ccccc3Oc3ccc(Cl)cc32)CC1 [Loxapine] | 0.561 | 0.903 | -14.9 (inactive) | 4.82 (inactive) |
| NC(=O)N1c2ccccc2C=Cc2ccccc21 [Carbamazepine] | 0.735 | 0.902 | 2.28 (inactive) | 2.05 (inactive) |
| CNCC[C@H](Oc1cccc2ccccc12)c1cccs1 [Duloxetine] | 0.73 ± 0.064 | 0.881 ± 0.45 | -25.8 (inactive) | -33.2 (inactive) |
| C[C@]12C=CC(=O)C=C1CC[C@@H]1[C@@H]2C(=O)C[C@@]2(C)[C@H]1CC[C@]2(O)C(=O)CO [Prednisone] | 0.839 | 0.736 | -13.2 (inactive) | -10.1 (inactive) |
| O=C(O[C@@H]1C[C@@H]2C[C@H]3C[C@H](C1)N2CC3=O)c1c[nH]c2ccccc12 [Dolasetron] | 0.649 | 0.701 | -3.78 (inactive) | -14.7 (inactive) |
| O=C1c2cccc3c2[C@H](CCC3)CN1[C@@H]1CN2CCC1CC2 [Palonosetron] | 0.728 | 0.587 | -11.1 (inactive) | -11.5 (inactive) |
| CCN(CC)CC1CCCCN1CC(=O)N1c2ccccc2C(=O)Nc2cccnc21 (stereo not given) [Otenzepad] | 0.774 | 0.692 | -9.61 (inactive) | -15.6 (inactive) |
